Test results published in the supplement of paper PMC12645437, “Orthogonal IMiD-Degron Pairs Induce Selective Protein Degradation in Cells” (ACS Chemical Biology, 2025).
The full ranking holds about 8,300 sequences; the median of “log2 fold change of degron read counts, EGFP-low vs EGFP+ sorted cells (limma voom), compound-induced degradation” is about -1.1, and the highest 2% start at about 3.2. The entries come from a sample that favours the highest values as a whole.

T1: CRBN, Q96SW2
T1 chain: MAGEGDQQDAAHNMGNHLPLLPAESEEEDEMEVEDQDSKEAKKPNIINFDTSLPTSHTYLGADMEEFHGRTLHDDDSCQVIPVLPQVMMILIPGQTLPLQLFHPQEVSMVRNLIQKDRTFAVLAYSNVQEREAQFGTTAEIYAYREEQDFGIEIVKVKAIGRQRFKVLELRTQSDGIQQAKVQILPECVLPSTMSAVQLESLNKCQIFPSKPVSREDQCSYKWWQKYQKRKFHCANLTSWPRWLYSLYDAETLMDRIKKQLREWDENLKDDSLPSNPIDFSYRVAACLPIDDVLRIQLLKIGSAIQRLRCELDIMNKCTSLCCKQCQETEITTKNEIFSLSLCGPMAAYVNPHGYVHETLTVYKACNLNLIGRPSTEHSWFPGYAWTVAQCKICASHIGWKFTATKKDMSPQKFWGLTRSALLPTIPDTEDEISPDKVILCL


Target: T1, CRBN, Q96SW2
Assay: log2 fold change of degron read counts, EGFP-low vs EGFP+ sorted cells (limma voom), compound-induced degradation; higher = more compound-induced degradation of the degron-EGFP fusion; degrons are variants of IKZF1/3 zinc finger 2; compound dose not given here
Settings: Jurkat, 18 h
[1] = compound: compound 19 (5-tert-butyl-thalidomide)
[2] = compound: compound 22 (5-morpholino-thalidomide)
[3] = compound: compound 33 (diphenyl IMiD analogue)
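Note: pooled lentiviral library of zinc finger degron-EGFP fusions in mCherry-positive Jurkat cells, FACS-sorted after compound exposure, with degron abundance counted by next-generation sequencing.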

Sequence	log2 fold change of degron read counts [1]	log2 fold change of degron read counts [2]	log2 fold change of degron read counts [3]	log2 fold change of degron read counts (compound: thalidomide)
FRCDICGANFTQKGNLLRHIKL [46F_47R_49D_50I_52G_53A_54N_55F_67L_, Q9UKT9]	-1.48	-1.55	0.418	-0.326
FDCNVCGAYFTQKGNLLRHIKL [46F_47D_49N_50V_52G_53A_54Y_55F_67L_, Q9UKT9]	-1.56	-2.08	-0.374	-0.686
FICSVCGHEFTQKGNLLRHIKL [46F_47I_49S_50V_52G_53H_54E_55F_67L_, Q9UKT9]	-3.46	-3.92	-3.21	-3.41
FICPVCGAQFTQKGNLLRHIKL [46F_47I_49P_50V_52G_53A_54Q_55F_67L_, Q9UKT9]	-0.745	2.74	2.89	2.73
FDCPVCGAQFTQKGNLLRHIKL [46F_47D_49P_50V_52G_53A_54Q_55F_67L_, Q9UKT9]	1.44	0.833	1.04	2.23
FQCPVCGAQFTQKGNLLRHIKL [46F_47Q_49P_50V_52G_53A_54Q_55F_67L_, Q9UKT9]	0.712	2.48	2.51	3.59
FNCPVCGAQFTQKGNLLRHIKL [46F_47N_49P_50V_52G_53A_54Q_55F_67L_, Q9UKT9]	2.01	1.68	0.869	0.953
FHCPVCGAQFTQKGNLLRHIKL [46F_47H_49P_50V_52G_53A_54Q_55F_67L_, Q9UKT9]	1.78	2.55	2.19	1.13
FGCPVCGAQFTQKGNLLRHIKL [46F_47G_49P_50V_52G_53A_54Q_55F_67L_, Q9UKT9]	3.8	2.65	1.73	1.07
FLCDVCGALFTQKGNLLRHIKL [46F_47L_49D_50V_52G_53A_54L_55F_67L_, Q9UKT9]	-2.27	-2.28	-1.03	-1.23
FNCPVCGAVFTQKGNLLRHIKL [46F_47N_49P_50V_52G_53A_54V_55F_67L_, Q9UKT9]	0.592	0.118	0.729	0.198
